Screening data (PubChem)
A selection: hits, their analogues and other compounds. The true share with any hit is near 2.5%.
F508del corr = F508del CFTR correction, initial screen, CFBE line, single point | CFBE cells, YFP halide quenching; stimulated with forskolin plus potentiator P3; % fluorescence drop versus neutral controls | activity (quench increase), % at 7.58 µM | 350,000 tested, 0.36% active | AID 720511, 2013;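 active means mean added fluorescence quench of at least 8% versus neutral control, with both replicates also reaching 8%; inconclusive means only one of the mean or replicate conditions met; inactive means mean below 8% and not both replicates reaching 8%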;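 further: cells transiently co-express mutant CFTR-F508del with the halide-sensitive YFP; corrector assay measuring rescue of mutant channel to the surface after 24 h compound exposure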
EWS-Fli block = EWS/Fli-driven NR0B1 reporter inhibitors, primary screen, A673 cells, NR0B1 luciferase, luminescence, MLPCN library; AID 651661, 2012; viability-normalised; 350,000 tested, 0.67% active; inhibition, % at 12.6 µM;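 active means mean inhibition of at least 50% after viability correction, with every replicate also passing that limit; inconclusive means mean reaches 50% but only one of two replicates passes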;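 further: firefly luciferase signal divided by Alamar Blue viability fluorescence both relative to DMSO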
Env fusion inh = inhibitors of HIV-1 Env-driven cell-cell fusion, primary screen, HeLa-JRFL effector, CEM21 target cells, luciferase | 360,000 tested, 1.1% active | inhibition, % at 12.3 µM;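 active means mean replicate inhibition score of at least 50 and every replicate individually at or above 50; inconclusive means only one of the two criteria met; inactive means mean below 50 and not all replicates reaching 50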;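 further: 0% = plate neutral controls and 100% = maraviroc near 300 nM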
PAX8 inh HTS = inhibitors of PAX8-driven TPO luciferase reporter, primary screen, RMG-I cells, single concentration; SteadyGlo, 24 h; inhibition, % at 12.6 µM; 360,000 tested, 1.2% active;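 active means mean replicate inhibition at least 60% with every replicate also reaching 60%; inconclusive means only one of the two criteria is met; inactive means mean below 60% and not all replicates reaching 60%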;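 further: luciferase light reporting Pax8 driven TPO promoter activity; plate controls were median of neutral control wells for no effect and mitoxantrone controls for full effect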
GAA850 FXN act = FXN promoter activators, primary screen, cell-based, luciferase luminescence, HEK293 lucGAA850; HEK293 lucGAA850 FXN promoter luciferase reporter, 24 h; percent of 10 µM SAHA response; activation, % at 6 µM; 360,000 tested, 0.56% active;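 active means activation above the average of all compounds screened plus 3 SD, cutoff fixed separately per campaign, cut at about 7.5% in these data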;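 further: 0% = DMSO wells and 100% = 10 µM SAHA wells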
The depositor's hits bear a star; u = inconclusive; x = no result shown; [ ] = remark or other dose.

SMILES	F508del corr	EWS-Fli block	Env fusion inh	PAX8 inh HTS	GAA850 FXN act
O=C(Nc1ccc(F)cc1)N[C@@H]1C=C[C@@H](CC(=O)N2CCCCC2)O[C@H]1CO	-1.4	3.9	0.4[16.7 µM]	-9.1	x
COc1ccc(S(=O)(=O)Nc2ccc3c(c2)C(=O)N([C@H](C)CO)C[C@H](C)[C@@H](CN(C)S(=O)(=O)c2ccc(OC)cc2)OCCCC[C@H](C)O3)cc1	3.5	10.1	-94.3[16.7 µM]	49.8	x
C[C@H](NC(=O)C[C@H]1CC[C@@H]2[C@H](COC[C@H](O)CN2C(=O)Nc2cccc(F)c2)O1)c1ccccc1	-4.2	-66.3	x	-24.0	x
O=c1[nH][nH]cc1C=Nc1ccccc1O	x	x	71.5*	22.0	-0.1
C[C@@H]1CN([C@@H](C)CO)C(=O)c2cc(-c3ccccc3F)cnc2O[C@H]1CN(C)C(=O)NC1CCCC1	2.2	-7.5	-21.8[16.7 µM]	5.3	x
COCC#Cc1ccc([C@@H]2[C@H]3CN(C(=O)Nc4cc(F)ccc4F)CCCCN3[C@H]2CO)cc1	-0.9	3.1	x	3.1	x
Cc1ccc(Cc2c(-c3cccc(Cl)c3)nc3ccc(C)cn23)cc1	-1.8	-64.8	61.8*	-156.2	x
C/C=C/c1ccc([C@H]2[C@@H](CO)N(C(C)=O)[C@@H]2CN(CCC)C(C)=O)cc1	0.2	-5.4	x	-1.6	x
Cc1cc(CSc2ccccc2)ccc1NC(=O)c1ccc(CN2CCOCC2)cc1	x	x	68.3*	10.6	-6.8
COc1cc(/C=C2\CC/C(=C\c3cc(OC)c(OC)c(OC)c3)C2=O)cc(OC)c1OC	-1.7	9.3	36.7	4.8	3.8
COc1cccc(-c2nnc(NC(=O)c3ccc(S(=O)(=O)N4CC(C)OC(C)C4)cc3)o2)c1 (centres undefined)	x	x	55.2*	27.0	0.4
O=C(N[C@H]1c2ccccc2C[C@H]1O)C1=C[C@H](c2coc3ccccc3c2=O)C[C@H](OCCCCO)O1	-2.7	-6.2	0.0[16.7 µM]	10.0	x
COc1ccc(NC(=O)Nc2ccc3c(c2)C(=O)N([C@H](C)CO)C[C@@H](C)[C@@H](CN(C)C(=O)Cc2ccccc2)OCCCC[C@H](C)O3)cc1	-0.3	-0.7	9.9[16.7 µM]	98.9*	x
O=C(N/N=C/c1ccccc1)c1ccco1	-0.7	-49.7	-17.9	-45.0	3.4
COc1ccc(-n2nnnc2-c2cnc(N3CCCC3)nc2C(F)(F)F)cc1	x	x	72.3*	x	-2.4
COc1ccc([Si](C)(C)[C@@H]2[C@@H](CCO)O[C@]3(C(=O)N(Cc4ccccc4)c4ccc(N5C(=O)c6cccc7cccc5c67)cc43)[C@H]2C)cc1	-7.2	-0.3	64.1*[16.7 µM]	88.0*	x
CCOC(=O)c1nc(C)sc1-c1ccnn1S(=O)(=O)c1ccccc1C(F)(F)F	9.8*	17.4	-6.4	10.6	1.9
COC(=O)[C@@H]1[C@@H](CO)[C@@H]2Cn3c(cccc3=O)[C@@H]2N1C(=O)C1CCCCC1	1.6	-6.8	x	x	x
CC(C)NC(=O)N(C)C[C@@H]1Oc2ccc(NC(=O)Nc3ccc4c(c3)OCO4)cc2C(=O)N([C@@H](C)CO)C[C@H]1C	-1.9	-6.2	x	x	x
CCCCCCCCN1C(=O)[C@H](CC(=O)NCc2ccc(OC)c(OC)c2)C[C@@]2(C(=O)OC)CCCCC=C12	6.3	8.3	117.8*	8.2	x
CC(C)(C)c1ccc(-c2noc(CCC(=O)Nc3cccnc3)n2)cc1	2.5	43.6	40.7	86.9*	-14.1
Cc1cccc(-n2c(SCC(=O)NCc3ccc4c(c3)OCO4)nc3ccccc3c2=O)c1	x	-14.4	39.3	2.4	3.1
C[C@H](CO)N1C[C@H](C)[C@@H](CN(C)CC2CCCCC2)Oc2ccc(NC(=O)C3CCCCC3)cc2CC1=O	1.0	11.4	5.7[16.7 µM]	x	x
O=C(O)C[C@H]1CC[C@@H](NC(=O)CCN2CCCCC2)[C@@H](CO)O1	-1.6	0.6	x	x	x
CC(=O)Oc1ccc(C(=O)Cc2ccc3ccccc3n2)c(O)c1C	0.1	55.4*	-63.0	-94.9	3.7
SMILES	F508del corr	EWS-Fli block	Env fusion inh	PAX8 inh HTS	GAA850 FXN act
C[C@@H]1CN([C@@H](C)CO)C(=O)c2cc(NC(=O)Nc3cccc4ccccc34)ccc2O[C@@H](C)CCCCO[C@H]1CN(C)Cc1ccc2c(c1)OCO2	-5.5	76.7*	11.4[16.7 µM]	7.1	x
CCn1cc(SCC(=O)NCc2ccc3c(c2)OCO3)c2ccccc21	0.4	2.2	66.8*	-3.0	1.3
CCC1=Nc2cc(C(=O)NCc3ccco3)ccc2Sc2ccc(Cl)cc21	x	x	u	41.0	-0.4
N#C/C(=C/c1ccc(N2CCCCCC2)o1)c1ccc(F)cc1	x	x	x	x	3.4
C[C@H]1CCCCO[C@@H](CN(C)C(=O)c2ccccc2)[C@@H](C)CN([C@@H](C)CO)C(=O)c2cc(NS(=O)(=O)c3ccc(Cl)cc3)ccc2O1	-1.2	16.8	-14.1[16.7 µM]	49.8	x
COc1ccc(NC(=O)COc2ccc(N(C)S(=O)(=O)c3ccc(Cl)cc3)cc2)cc1OC	-3.0	30.6	56.6*	41.9	-3.8
CCC1=Nc2cc(C(=O)NCC3CCCO3)ccc2Sc2ccc(Cl)cc21 (centres undefined)	14.8*	57.3*	-5.5	42.5	-3.7
Cc1ccc(-c2ccc(C3[C@@H]4CN(S(=O)(=O)c5cccc(C)c5)C[C@H]3N4)cc2)cc1 (some centres undefined)	-3.7	-4.2	x	18.2	x
C[C@@H]1CN([C@@H](C)CO)C(=O)c2c(c3ccccc3n2C)-c2ccccc2CO[C@H]1CN(C)C(=O)Nc1ccc(-c2ccccc2)cc1	0.9	4.2	22.6[16.7 µM]	x	x
COc1ccc(/C=C2/CCc3ccccc3C2=O)cc1OC	x	x	58.2*	-75.7	6.9
O=C(COc1ccccc1-c1ccccc1)N/N=C/c1ccc2ccccc2c1	x	39.7	-10.1	93.5*	-1.0
O=C(CSc1nc2ccccc2c(=O)n1Cc1ccc(Cl)cc1)NCc1cccs1	-1.9	30.5	69.8*	1.7	0.0
COc1ccc(NC(=O)Nc2ccc3c(c2)CC(=O)N([C@H](C)CO)C[C@H](C)[C@H](CN(C)C(=O)Nc2ccc(OC)cc2)O3)cc1	0.5	-10.9	-9.1[16.7 µM]	x	x
C[C@@H]1CCCCO[C@H](CN(C)C(=O)Nc2cccc3ccccc23)[C@H](C)CN([C@H](C)CO)C(=O)c2cc(NS(=O)(=O)c3ccccc3)ccc2O1	-0.2	19.4	62.4*[16.7 µM]	35.9	x
COc1ccc(CN(C)C[C@H]2OCCCC[C@H](C)Oc3ccc(NS(=O)(=O)c4ccc(OC)cc4)cc3C(=O)N([C@H](C)CO)C[C@@H]2C)cc1	-0.5	78.1*	-23.2[16.7 µM]	-4.0	x
Cc1cc2nccc(-c3ccccn3)n2n1	0.4	-1.4	18.5	-14.2	0.4
